Experimental data published in PubChem BioAssay (Tox21).
Records with an inconclusive call do not appear. Unmarked numbers belong to inactive results. The source made the active and inactive calls. Calls come from the whole dose curve; as a rule, active = well fitted cell-killing curve with a large enough effect in the repeat runs; inconclusive = weak or mixed curves, or effect the other way; inactive = flat fitted curve, though single readings scatter.

experiment: qHTS assay to identify small molecule that activate the aryl hydrocarbon receptor (AhR) signaling pathway - cell viability counter screen (AID 743086); details: HepG2-AhR-luc viability, CellTiter-Fluor, 24 h; series mostly up to 70.3 µM; viability change, negative = cytotoxic: at the top concentration; note: nearly all actives have a fitted effect of over 45% in size;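 for viability change, negative = cytotoxic: HepG2 liver cells carrying the AhR DRE luciferase reporter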
Excerpt: U.S. Tox21 Program National Center for Advancing Translational Sciences [NCATS] NIH Chemical Genomics Center [NCGC] U.S. Environmental Protection Agency [EPA] National Institutes of Environmental Health Sciences [NIEHS] National Toxicology Program [NTP] U.S. Food and Drug Administration [FDA] Tox21 Assay overview: The Aryl hydrocarbon Receptor (AhR), a member of the family of basic helix-loop-helix transcription factors, is crucial to adaptive responses to environmental changes. AhR mediates cellular responses to environmental pollutants such as aromatic hydrocarbons through induction of phase I and II enzymes but also interacts with other nuclear receptor signaling pathways A cell based HepG2-AhR-luc assay (HG2L7.5c1 cell line, developed by Dr. Michael S. Denison, University of California at Davis) was used to assess the activation of AhR. HepG2 (human hepatocellular carcinoma) cells were stably transfected with an Ah receptor-responsive firefly luciferase reporter gene plasmid containing 20 dioxin responsive elements and luciferase reporter gene. Increased luciferase activity can be used to identify the compounds that induce AhR activation. The cytotoxicity of the compounds screened against the HepG2-AhR-luc cell line was tested in parallel by measuring the cell viability using CellTiter-Fluor assay in the same wells.
Tox21 Assay Protocol Summary: 4000 cells in 5 uL/well were dispensed into white wall/solid bottom 1536-well plates using a Multidrop Combi (Thermo Fisher Scientific Inc., Waltham, MA) dispenser. After the assay plates were incubated at 37C for 5 h, 23 nL of compound or DMSO vehicle was transferred to the assay plates by a pintool station (Kalypsys, San Diego, CA). The plates were incubated at 37C for 24 hr. For cell viability measurement, 1 ul/well of CellTiter-Fluor reagent (Promega, Madison, WI) was added into the assay plates using a Flying Reagent Dispenser (FRD) (Aurora Discovery, CA),and then the assay plates were incubated at 37C for 30 min. The fluorescence intensity in the plates was measured using a ViewLux plate reader (PerkinElmer, Shelton, CT), followed by the addition of 4 uL of ONE-Glo Luciferase Assay reagent (Promega) using an FRD (Aurora Discovery). After the assay plates were incubated at room temperature for 30 min, luminescence intensity was measured using a ViewLux plate reader (Perkin Elmer).
% is set by controls: 0 for no effect and ±100 for the full control effect; potency is the fitted concentration of half-maximal effect.

Row | Compound | viability change, negative = cytotoxic | Potency
1 | C[C@H](O)CN(C)C | -0.818% | –
2 | CC1(C)S[C@@H]2[C@H](NC(=O)[C@H](N)c3ccc(O)cc3)C(=O)N2[C@H]1C(=O)O | -0.879% | –
3 | CC(C)(C)C(=O)OCC(=O)[C@H]1CC[C@H]2[C@@H]3CCC4=CC(=O)CC[C@]4(C)[C@H]3CC[C@]12C | 8.05% | –
4 | CC[C@@]1([C@@H]2O[C@@H]([C@H]3O[C@@](O)(CO)[C@H](C)C[C@@H]3C)C[C@@H]2C)CC[C@H]([C@]2(C)CC[C@]3(C[C@H](O)[C@@H](C)[C@@H]([C@@H](C)[C@@H](OC)[C@H](C)C(=O)O)O3)O2)O1 (stereo in doubt) | – | inactive
5 | CC1(C)CCC(NC(=O)[C@@H](N)CCC(=O)O)CC1 | 21.3% | –
6 | S=C1NC=NC2N=CNC12 (stereo not given) | -11.3% | –
7 | c1ccc2cc3c4ccccc4c4ccccc4c3cc2c1 | -0.413% [at 95 µM] | –
8 | CC(C)COC(=O)OCN1C(=O)CN(CCN2CC(=O)N(COC(=O)OCC(C)C)C(=O)C2)CC1=O | 4.61% | –
9 | FC(F)(F)C(F)(F)C(F)(F)C(F)(F)C(F)(F)F | 16% | –
10 | COC1=C(OC)C(=O)C(C/C=C(\C)CC/C=C(\C)CC/C=C(\C)CC/C=C(\C)CC/C=C(\C)CC/C=C(\C)CC/C=C(\C)CC/C=C(\C)CC/C=C(\C)CCC=C(C)C)=C(C)C1=O | – | inactive
11 | CCOc1ccc([N+](=O)[O-])cc1 | 0.823% [at 95 µM] | –
12 | OCCCNc1ccccc1 | 10.4% | –
13 | O=C(O)COc1ccc(C(=O)c2cccs2)c(Cl)c1Cl | – | inactive
14 | CC(C)C[C@@H](NC(=O)[C@@H](O)[C@H](N)Cc1ccccc1)C(=O)O | – | 376 nM (active)
15 | C/C=C/C1=C(C(=O)O)N2C(=O)[C@@H](NC(=O)[C@H](N)c3ccc(O)cc3)[C@H]2SC1 | 10.1% | –
16 | CSCC[C@H](NC(=O)[C@H](Cc1ccc(OS(=O)(=O)O)cc1)NC(=O)[C@@H](N)CC(=O)O)C(=O)NCC(=O)N[C@@H](Cc1c[nH]c2ccccc12)C(=O)N[C@@H](CCSC)C(=O)N[C@@H](CC(=O)O)C(=O)N[C@@H](Cc1ccccc1)C(N)=O | – | inactive
17 | O=[N+]([O-])c1ccc(O)c2ncccc12 | -29.6% | –
18 | CCCCCCCCCCCCCCCCC(C(=O)O)C(O)(CC(=O)O)C(=O)O (stereo not given) | 1.67% | –
19 | CNCC(=O)N[C@@H](CCCN=C(N)N)C(=O)N[C@H](C(=O)N[C@@H](Cc1ccc(O)cc1)C(=O)N[C@H](C(=O)N[C@@H](Cc1cnc[nH]1)C(=O)N1CCC[C@H]1C(=O)N[C@@H](C)C(=O)O)C(C)C)C(C)C | -1.34% | –
20 | CC12CCC(C1)C(C)(C)C2=O (stereo not given) | -1.66% | –

Row | Compound | viability change, negative = cytotoxic | Potency
21 | CC[C@H]1OC(=O)C[C@@H](O)[C@H](C)[C@@H](O[C@@H]2O[C@H](C)[C@@H](O)[C@H](N(C)C)[C@H]2O)[C@@H](CCN2C[C@H](C)C[C@H](C)C2)C[C@@H](C)C(=O)/C=C/C(C)=C/[C@@H]1CO[C@@H]1O[C@H](C)[C@@H](O)[C@@H](OC)[C@H]1OC | 0.145% | –
22 | NCC(O)CC(=O)O (stereo not given) | 7.35% | –
23 | CCC(NC(C)C)C(O)c1ccc(O)c(O)c1 (stereo not given) | 2.86% | –
24 | C[S+](CC[C@H](N)C(=O)O)C[C@H]1O[C@@H](n2cnc3c(N)ncnc32)[C@H](O)[C@@H]1O (stereo not given in full) | – | inactive
25 | C[S+](C)CCC(N)C(=O)O (stereo not given) | -1.53% | –
26 | O=C(O)CCCC/C=C(\c1ccccc1)c1cccnc1 | -1.53% | –
27 | COc1cc2c(cc1O)CCN[C@]21CS[C@@H]2c3c(OC(C)=O)c(C)c4c(c3[C@H](COC1=O)N1[C@@H]2[C@H]2c3c(cc(C)c(OC)c3O)C[C@@H]([C@@H]1O)N2C)OCO4 | – | 16.8 nM (active)
28 | O=C1CCCCCCCCCCCCCC1 | 3.86% | –
29 | CC[C@H](C)C(=O)O[C@H]1CCC=C2C=C[C@H](C)[C@H](CC[C@@H]3C[C@@H](O)CC(=O)O3)[C@H]21 | 12.9% | –
30 | O=C1[O][Bi][O]c2ccccc21 | -0.112% | –
31 | CCCCCCOC(=O)c1cccnc1 | 0.314% | –
32 | CC(=O)OCC(=O)[C@@]1(O)CC[C@H]2[C@@H]3CCC4=CC(=O)CC[C@]4(C)C3=CC[C@@]21C | 10.5% | –
33 | c1ccc2c(c1)OCC(CN1CCCCC1)O2 (stereo not given) | -0.878% | –
34 | CO/N=C(\C(=O)N[C@@H]1C(=O)N2C(C(=O)[O-])=C(C[n+]3cccc4c3CCC4)CS[C@H]12)c1csc(N)n1 | 8.52% | –
35 | NC(N)=NCc1cccc(I)c1 | – | inactive
36 | CC/C=C\C/C=C\C/C=C\C/C=C\C/C=C\CCCC(=O)O | 5.63% | –
37 | C[C@H](NCCc1ccc(O)cc1)[C@H](O)c1ccc(O)cc1 | 8.44% | –
38 | CC(C)C[C@H](NC(=O)[C@@H](COC(C)(C)C)NC(=O)[C@H](Cc1ccc(O)cc1)NC(=O)[C@H](CO)NC(=O)[C@H](Cc1c[nH]c2ccccc12)NC(=O)[C@H](Cc1cnc[nH]1)NC(=O)[C@@H]1CCC(=O)N1)C(=O)N[C@@H](CCCN=C(N)N)C(=O)N1CCC[C@H]1C(=O)NNC(N)=O | – | inactive
39 | CN[C@@H]1[C@@H](O[C@H]2O[C@H](CO)[C@@H](N)[C@H](O)[C@H]2O)O[C@H]2C[C@@H](N)[C@@H](O[C@H]3[C@H](O)[C@@H](O)[C@H](N)C[C@@H]3N)O[C@@H]2[C@@H]1O | 4.36% [at 32.5 µM] | –
40 | NS(=O)(=O)c1cc(Cl)c(Cl)c(S(N)(=O)=O)c1 | 12.1% [at 32.5 µM] | –
